Source: PubChem BioAssay (EPA / NIEHS)
Values joined by “and” are separate entries in the source; they are usually repeats but may differ in a detail not shown here. Equal entries are not always repeated. Records with an inconclusive call do not appear. A structure can be active in one record and inactive in another. Active and inactive are the calls of the source. The calls were made as follows, unless noted: active = hit-call score of the fitted dose curve at least 0.9, where 1 is the maximum; inactive = score below 0.9.

Columns and labels:
[1] = CCTE_Shafer_MEA_dev_network_spike_peak: CCTE's Neural Network Formation Assay for Mean Number of Electrodes in Network Spike, Shafer Lab (AID 2284049);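 as to AC50: fitted for loss of signal meaning fewer electrodes in network spikes than DMSO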
In short: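 Rat cortical primary culture, 1.5 x 10^5 cells/well, 48-well MEA (16 electrodes/well). Dosing day 0 through DIV 12, full media/compound exchange DIV 5, 9. AxIS adaptive spike detection; AUC over days 5/7/9/12; loss-of-signal vs DMSO.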

[2] = CCTE_Shafer_MEA_dev_spike_duration_mean: CCTE's Neural Network Formation Assay for Mean Spike Duration, Shafer Lab (AID 2284051);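 also: mean network spike duration pooled as area under curve over DIV 5 to 12 recordings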;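 as to AC50: potency for a decrease in mean network spike duration versus DMSO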
In short: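 Primary rat cortical neurons on 16-electrode MEA wells (PEI-coated, laminin in plating drop), exposed from plating through DIV 12 with compound renewed at DIV 5 and 9. Mean network-spike duration recorded DIV 5, 7, 9, 12; trapezoidal AUC across days, DMSO baseline.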

[3] = CCTE_Shafer_MEA_dev_network_spike_duration_std: CCTE's Neural Network Formation Assay for Standard Deviation of Network Spike Duration, Shafer Lab (AID 2284052);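 also: area under curve of spike duration SD across recording days 5 to 12; hits are decreases in network spike duration SD versus DMSO vehicle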
In short: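 Primary rat cortical neurons on PEI-coated 16-electrode MEA wells, exposed from plating day 0 through day 12 with compound renewed at DIV 5 and 9. Network spike duration SD recorded on days 5, 7, 9, 12, collapsed as trapezoidal AUC; loss-of-signal fit versus DMSO.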

[4] = CCTE_Shafer_MEA_dev_per_network_spike_spike_number_mean: CCTE's Neural Network Formation Assay for Mean Number of Spikes in a Network Spike, Shafer Lab (AID 2284053);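 as to AC50: fitted as decrease in spikes per network spike relative to DMSO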
In short: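 Primary rat cortical neurons on 48-well, 16-electrode MEA plates were exposed from plating to DIV 12, with dosing renewed on DIV 5 and 9. Spikes per network spike (0.05 s peak window) were recorded on DIV 5, 7, 9 and 12 and collapsed as trapezoidal AUC versus DMSO.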

[5] = CCTE_Shafer_MEA_dev_per_network_spike_spike_percent: CCTE's Neural Network Formation Assay for Percent of Spikes in a Network Spike, Shafer Lab (AID 2284054)
In short: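 Metric: fraction of spikes falling in a 0.05 s window at network-spike peaks. Recordings were made on days 5, 7, 9 and 12 and collapsed by trapezoidal AUC. Cultures were rat cortical neurons on MEA plates, dosed continuously from plating, re-dosed at media changes.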

[6] = CCTE_Shafer_MEA_dev_AB: CCTE's Alamar Blue Assay for Cytotoxicity in the Neural Network Formation Assay, Shafer Lab (AID 2284083; active = hit-call score of the fitted dose curve at least 0.9, where 1 is the maximum;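 also: twelve days of exposure from plating with re-dosing on DIV 5 and 9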)
In short: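 Primary rat cortical neurons on PEI-coated 48-well MEA plates, 1.5 x 10^5 cells/well in laminin drop; compound exposure from day 0 of plating for twelve days, renewed at medium changes on DIV 5 and 9. Viability read as resazurin reduction by fluorescence, relative to DMSO.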

DIO2 (gene 1734) = test: CCTE_GLTED_hDIO2: CCTE's human Deiodinase 2 (DIO2) Inhibition Assay, Great Lakes Toxicology and Ecology Division (GLTED) Lab (AID 2284050; active = hit-call score of the fitted dose curve at least 0.9, where 1 is the maximum)
In short: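 Iodide released by human deiodinase 2 over 3 h with test chemical, measured spectrophotometrically via Sandell-Kolthoff cerium/arsenic reaction. Run n=3; inhibition referenced to DMSO.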

DIO3 (gene 1735) = test: CCTE_GLTED_hDIO3: CCTE's human Deiodinase 3 (DIO3) Inhibition Assay, Great Lakes Toxicology and Ecology Division (GLTED) Lab (AID 2284055; active = hit-call score of the fitted dose curve at least 0.9, where 1 is the maximum;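 as to AC50: potency is for inhibition seen as loss of released iodide signal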)
In short: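 Inhibition is read as reduced iodide release, measured spectrophotometrically by the Sandell-Kolthoff cerium/arsenic reaction. Adenovirus-expressed human DIO3 enzyme is exposed to chemical for 3 h, n=3 plates. Iodinated chemicals, nitrite, iron or thiocyanate may interfere.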

[7] = UKN5_HCS_SBAD2_cell_viability: Viability Assessment in the University of Konstanz (UKN) Leist Lab Neurite Outgrowth Assay in human iPSC-derived immature Dorsal Root Ganglia Neurons (UKN5) (AID 2284056)
In short: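 iPSC-derived immature peripheral neurons (SBAD2) seeded on Matrigel with CHIR99021, SU5402 and DAPT, dosed 1 h later for 24 h. Viability from Hoechst H-33342 and calcein-AM live staining, high-content imaging; bidirectional fit versus DMSO.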

[8] = UKN5_HCS_SBAD2_neurite_outgrowth: University of Konstanz (UKN) Leist Lab Neurite Outgrowth Assay in human iPSC-derived immature Dorsal Root Ganglia Neurons (UKN5) (AID 2284070); conditions: actives raise or lower the signal
Protocol: UKN5_HCS_SBAD2 is a cell-based, multiplexed-readout assay screening for neurite outgrowth and cell viability that uses SBAD2 (peripheral neurons differentiated from iPSC), a human peripheral nervous system cell line, with measurements taken at […] after chemical dosing in a microplate: 96-well plate. UKN5, also referred to as PeriTox, is an assay that uses human iPSC line SBAD2 as a model of peripheral neurons. Following 24 hr chemical exposures in multi-well plates, neurite area is evaluated as a marker of neurite outgrowth using high-content imaging of cells stained with calcein-AM. Cell viability is assessed using stain Hoechst H-33342.UKN5_HCS_SBAD2_neurite_outgrowth is an assay component measured from the UKN5_HCS_SBAD2 assay. It is designed to make measurements of neurite outgrowth, a form of morphology reporter, as detected with Fluorescence intensity signals by HCS Fluorescent Imaging.The assay endpoint UKN5_HCS_SBAD2_neurite_outgrowth was analyzed with bidirectional fitting relative to DMSO as the negative control and baseline of activity. Using a type of morphology reporter, gain or loss-of-signal activity can be used to understand developmental effects. To generalize the intended target to other relatable targets, this assay endpoint is annotated to the neurodevelopment intended target family, where the subfamily is neurite outgrowth. […]

Measured: AC50

CNC(=O)Oc1cccc2c1OC(C)(C)C2
active: [1] 10 µM and 49.6 µM | [2] 10 µM and 49.6 µM | [4] 49.6 µM | [6] 49.6 µM
inactive: [3] | [4] | [5] | [6]

[Cl-].[Cl-].[Hg+2]
active: [1] 0.641 µM | [2] 0.64 µM | [3] 382 nM | [4] 0.894 µM | [5] 0.423 µM | [6] 0.559 µM

ClCCOCCCl
inactive: DIO2 (gene 1734) | DIO3 (gene 1735)

Clc1ccc(C(c2ccc(Cl)cc2)C(Cl)(Cl)Cl)cc1
active: [1] 3.55 µM and 6.68 µM | [2] 2.62 µM and 8.54 µM | [3] 1.98 µM and 8.91 µM | [4] 6.95 µM and 5.75 µM | [5] 3.02 µM and 4.15 µM | [6] 3.88 µM and 8.94 µM

Oc1ccc2ccc3cccc4ccc1c2c34
active: DIO2 (gene 1734) 100 µM | DIO3 (gene 1735) 61.4 µM

CCNS(=O)(=O)C(F)(F)C(F)(F)C(F)(F)C(F)(F)C(F)(F)C(F)(F)C(F)(F)C(F)(F)F
active: [1] 5.46 µM and 1.92 µM | DIO2 (gene 1734) 100 µM | [2] 15 µM and 4.81 µM | [4] 4.54 µM and 2.66 µM | [5] 6.71 µM and 4.93 µM | [6] 15 µM and 7.67 µM
inactive: [3] | DIO3 (gene 1735)

CC(C)(C)C(O)(CCc1ccc(Cl)cc1)Cn1cncn1 (configuration not stated)
inactive: [3] | [5] | [6]
active: [1] 15 µM | [2] 15 µM | [4] 15 µM

ClC1=C(Cl)C2(Cl)C3C(Cl)C=CC3C1(Cl)C2(Cl)Cl (configuration not stated)
active: [1] 4.19 µM | [2] 4.2 µM | [3] 744 nM | [4] 2.98 µM | [5] 1.4 µM | [6] 0.937 µM

CN(C)[C@@H]1C(=O)C(C(N)=O)=C(O)[C@@]2(O)C(=O)C3=C(O)c4c(O)cccc4[C@@](C)(O)[C@H]3C[C@@H]12
active: DIO3 (gene 1735) 79.8 µM
inactive: [1] | DIO2 (gene 1734) | [2] | [3] | [4] | [5] | [6]

CC(C)(O)c1cnn2c(-c3ccc(F)c(-c4c(F)cccc4C#N)c3)cnc2n1
active: [1] 1.98 µM | [2] 1.98 µM | [5] 10 µM
inactive: [3] | [4] | [6]

C1=Cc2cccc3cccc1c23
inactive: [1] | [2] | [3] | [4] | [5] | [6]

CC(C)COC(=O)c1ccccc1C(=O)OCC(C)C
inactive: [3]
active: [1] 15.9 µM | [2] 13.7 µM | [4] 13.6 µM | [5] 23.1 µM | [6] 24.8 µM

Nc1cc(Cl)cc(C(=O)O)c1Cl
inactive: [1] | [2] | [3] | [4] | [5]

O=P(OCCCl)(OCCCl)OCCCl
inactive: [1] | [2] | [3] | [4] | [5] | [6]

Clc1ccc(C(c2ccc(Cl)cc2)C(Cl)Cl)cc1
active: [1] 4.03 µM | [2] 3.39 µM | [3] 3210 nM | [4] 4.95 µM | [5] 3.97 µM | [6] 5.14 µM

ClC1=C(Cl)[C@]2(Cl)[C@H]3[C@H]([C@@H]4C=C[C@H]3C4)[C@@]1(Cl)C2(Cl)Cl
inactive: [3]
active: [1] 5.55 µM | [2] 5.79 µM | [4] 1.98 µM | [5] 7.67 µM | [6] 7.93 µM

COC(=O)Nc1nc2ccccc2[nH]1
active: [1] 12.5 µM | [2] 12.5 µM | [4] 12.5 µM | [5] 5.94 µM | [6] 7.64 µM
inactive: [3]

OCCOCCO
inactive: [1] | [2] | [3] | [4] | [5]

COP(=S)(OC)SCN1C(=O)c2ccccc2C1=O
inactive: [3] | [4] | [5] | [6]
active: [1] 37.6 µM and 51.5 µM | [2] 36.7 µM and 23.6 µM | [4] 31.8 µM | [5] 20.2 µM | [6] 31.7 µM

C[C@]12C=CC3=C4CCC(=O)C=C4CC[C@H]3[C@@H]1CC[C@@H]2O
active: DIO2 (gene 1734) 100 µM | DIO3 (gene 1735) 23.5 µM

CCC[CH2][Sn]([Cl])([CH2]CCC)[CH2]CCC
active: [1] 0.0754 µM | [2] 0.0303 µM | [3] 13.8 nM | [4] 0.0632 µM | [5] 0.0777 µM | [7] 0.306 µM | [8] 0.109 µM | [6] 0.0814 µM

CCCCCCCCn1sccc1=O
active: DIO2 (gene 1734) 8.47 µM | DIO3 (gene 1735) 17.5 µM

CCCCOC(=O)c1ccccc1C(=O)OCc1ccccc1
inactive: [3] | [4] | [5] | [6]
active: [1] 15.2 µM | [2] 13.6 µM

[O-][Cl+]O
inactive: [1] | [2] | [3] | [4] | [5] | [6]
